TRb SRC2 PPI: disrupts binding of human TR beta to SRC2. 0.065% of 280,000 active. AID 1469. Potency, µM (highest dose often 106 µM), without a hit: at the top dose activity change, negative = inhibition, hits mostly inhibitors. TRbeta-SRC2 peptide binding, fluorescence polarization; receptor liganded with 1 µM T3. P10828;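 also: plate controls were bound peptide for no effect and peptide without receptor for full effect; nearly all actives have a fitted effect of over 50% in size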
Target sequence (P10828 whole entry, looked up): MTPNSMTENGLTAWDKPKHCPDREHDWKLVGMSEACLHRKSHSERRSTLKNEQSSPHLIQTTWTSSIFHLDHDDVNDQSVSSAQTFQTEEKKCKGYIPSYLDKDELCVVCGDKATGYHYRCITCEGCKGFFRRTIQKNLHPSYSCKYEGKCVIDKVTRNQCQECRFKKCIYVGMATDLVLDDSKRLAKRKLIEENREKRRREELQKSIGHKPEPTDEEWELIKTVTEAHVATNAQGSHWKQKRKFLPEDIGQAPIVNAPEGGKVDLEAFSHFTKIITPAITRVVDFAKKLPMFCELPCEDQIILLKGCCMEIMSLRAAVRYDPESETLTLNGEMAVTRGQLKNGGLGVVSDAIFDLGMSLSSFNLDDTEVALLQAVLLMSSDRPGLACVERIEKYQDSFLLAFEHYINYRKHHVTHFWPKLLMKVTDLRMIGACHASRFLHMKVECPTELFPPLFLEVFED
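Decrease in fluorescence polarization of 20 nM Texas Red SRC2 coactivator peptide flagged inhibition of its binding to 0.6 uM TRb LBD; 1 uM T3 included, incubation 5 hr, ex 555/em 632 nm.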
Tau fluor counter: counter-screen for tau fibril formation inhibitors | tau K18 P301L Alexa594 fluorescence, heparin fibrillization | Potency, µM (series often up to 57.7 µM), inactives show at the highest dose activity change, negative = decrease | 0.93% of 280,000 active; also: nearly all actives have a fitted effect of over 55% in size
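Human tau K18 P301L (15 uM unlabeled, 0.24 uM Alexa 594-labeled) in 100 mM sodium acetate pH 7 with 20 uM heparin, 6 hr at 37 C. ThT 30 uM added, 1 hr ambient; Alexa 594 FP and total fluorescence read at 555/632 nm.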
TR SRC2 fluor cs: alters Texas Red total fluorescence, flagging assay interference; TRb/SRC2 Texas Red total fluorescence interference; Potency, µM (top dose mostly 106 µM), for the others: at the top dose fluorescence change, negative = quenching; 0.29% of 280,000 active; active = well fitted curve in either direction with a large enough effect; inconclusive = small, poorly fitted or top-dose-only effect
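Human TRb ligand-binding domain at 0.6 uM with 20 nM Texas Red SRC2 peptide in Tris buffer containing 1 uM T3 and 5% DMSO, incubated with compound 5 h at ambient temperature. Total fluorescence (555/632 nm) calculated as parallel + 2 × perpendicular.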
Tau fibril ThT: blocks human tau fibril formation measured by thioflavin T. P10636. recombinant tau K18 P301L, heparin-induced fibrillization, ThT fluorescence. Potency, µM (top dose mostly 57.4 µM), inactives show at the top dose activity, negative = inhibition, most hits filed as inhibitors. 2.1% of 270,000 active. AID 1460; also: nearly all actives have a fitted effect of over 55% in size
Target sequence (P10636 561-689 P618L limits assumed): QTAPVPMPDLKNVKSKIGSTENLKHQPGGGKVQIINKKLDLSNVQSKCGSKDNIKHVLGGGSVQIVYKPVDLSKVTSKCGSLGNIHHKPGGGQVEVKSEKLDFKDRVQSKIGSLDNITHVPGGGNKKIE
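ThT emission at 510 nm, taken 1 hr after adding 30 uM dye, quantifies aggregates formed when 20 uM heparin acts on human tau K18 P301L for 6 hr at 37 C.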
Tau fibril FP: blocks human tau fibril formation measured by polarization; P10636; K18 P301L tau heparin fibrillization, Alexa594 FP, 6 h; Potency, µM (titrated, usually from 57.7 µM), for the others: top-dose activity, negative = inhibition, hits mostly inhibitors; 0.39% of 280,000 active; also: nearly all actives have a fitted effect of over 55% in size
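Steps: dispense K18 P301L tau (15 uM plus 0.24 uM Alexa 594 tracer, final) in pH 7 sodium acetate; add compound; add heparin (20 uM final); incubate 6 hr, 37 C; add ThT (30 uM final); after 1 hr ambient, read FP.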
Numbers without * were called inactive; ? = inconclusive; / = no result given; ! = not confirmed by another sample; [ ] = dose if it differs, or a comment. This is a sample that favours compounds with a hit; in the whole collection about 3.1% have one here. Unless noted, calls follow the shape of the dose curve; as a rule, active = well fitted curve in the direction sought with a large enough effect; inconclusive = small, poorly fitted or top-dose-only effect, or another doubt; inactive = no such curve, though single readings can be large; an effect the other way counts as inactive or inconclusive. Unless noted, % is scaled to controls: 0 for no effect and ±100 for the full control effect; potency is read from the fitted curve at half-maximal effect.

SMILES	TRb SRC2 PPI	Tau fluor counter	TR SRC2 fluor cs	Tau fibril ThT	Tau fibril FP
CCOc1ccc(NC(=O)c2ccc3nc(C(C)C)oc3c2)cc1	8.3%	-1.8%	0.9%	-16.7%	7.0%
S=C(NCc1ccc(Cl)c(Cl)c1)Nc1ccc2c(c1)OCO2	-11.9%	15.8µM*[quencher]	-0.7%	?	?
COC(=O)c1cccc(NC(=S)NCc2ccc(Cl)cc2)c1	3.8%	?	-2.4%	-6.6%	?
CC(C)CCC(CC(C)O)c1n[nH]c(=S)n1-c1ccccc1 (stereo unspecified)	3.4%	6.5%	-4.4%	3.3%	-4.8%
Cn1cc(CNCc2cn(C)nc2-c2ccc(C3CCCCC3)cc2)cn1	-1.1%	-6.5%	-2.1%	-8.7%	-3.5%
Cc1ccc(S(=O)(=O)N/N=C/c2cccn2-c2ccc(Cl)cc2)cc1	-1.9%	?	2.8%	?	?
Brc1ccc(/C=N/Nc2nncc(-c3ccccc3)n2)o1	-3.4%	-8.1%	0.2%	?	1.7%
COc1ccc(OCC(=O)NCC(c2ccc(OC)cc2)N2CCCCC2)cc1 (stereo unspecified)	0.6%	-10.8%	-2.9%	-15.7%	1.2%
CC12C=C(/C=C/CCc3ccco3)C(C)(C1)C(CCc1ccco1)CC2=O (stereo unspecified)	5.4%[11.2 µM]	-7.6%[11.6 µM]	0.7%[11.2 µM]	?	-14.1%[11.6 µM]
Cc1ccc2c(c1)C(=O)C1(O)CCN(c3ccccc3)C1=N2 (stereo unspecified)	0.9%	-12.8%	-2.0%	7.94µM*!	-12.5%
COc1cc(CC(=O)OCC(=O)Nc2cc([N+](=O)[O-])ccc2F)cc(OC)c1OC	-26.4%[53 µM]	-5.2%	1000µM*[quencher]	-1.5%	12.9%
CCn1c(C)c(C(C)=O)c(N2CCN(C(c3ccccc3)c3ccccc3)CC2)nc1=S	7.6%	2.6%	2.7%	4.2%	5.3%
C(=C\c1ccccc1)/C=N/Nc1nc2ccccc2[nH]1	-0.4%	?	-4.1%	7.94µM*	10.7%
CCn1c2ccccc2c2cc(NC(=O)c3ccc(Br)o3)ccc21	-13.6%	?	-6.0%	12.6µM*	?
CC(/C=C/c1ccccc1)=N\Nc1nc(-c2ccccc2)cs1	0.8%	11.2µM*[quencher]	-3.2%	7.94µM*	11.4%
NNC(=S)Nc1ccc(S(=O)(=O)N2CCOCC2)cc1	-3.0%	?	-1.1%	?	16.3%
O=C(Oc1ccc(NC2=C(Cl)C(=O)c3ccccc3C2=O)cc1)c1ccc([N+](=O)[O-])cc1	-9.3%	2.82µM*[quencher]	-33.5%	3.16µM*	?
Cc1ccccc1C1CC(=O)Oc2cc(O)ccc21 (stereo unspecified)	?	-4.2%[126 µM]	100µM*[fluorescent]	-11.8%[126 µM]	?
C(=N\Nc1nc2ccccc2[nH]1)/c1c[nH]c2ccccc12	5.6%	15.8µM*[quencher]	-11.1%	12.6µM*	10.4%
N#C/C(=C\c1ccc(O)c(O)c1)C(=O)OCCc1cccs1	7.0%	17.8µM*[quencher]	-4.3%	14.1µM*	12.8%
N#Cc1cc(O)c(-n2nnc3ccccc32)cc1C#N	-8.0%	-3.2%	-2.1%	-9.4%	-1.1%
CCCCSCCCNC(=O)c1cc(-c2cccnc2)nc2ccc(S(=O)(=O)N3CCC(C)CC3)cc12	-4.0%	-5.4%	-1.3%	-2.4%	-1.8%
CCOc1ccc(-c2cn3c(n2)sc2cc(C(=O)NCCCN(CC)CC)ccc23)cc1	-7.8%	0.8%	4.0%	1.2%	0.1%
Oc1c(/C=N/Nc2cccc3cccnc23)ccc2ccccc12	-23.9%	?	9.5%	?	9.3%
Cc1cc(N2CCN(C)CC2)nc2ccc(NC(=O)c3cccnc3Cl)cc12	-2.7%	-16.6%	-3.7%	?	-5.1%
SMILES	TRb SRC2 PPI	Tau fluor counter	TR SRC2 fluor cs	Tau fibril ThT	Tau fibril FP
CC(C)CC(C(=O)NCc1ccc(F)cc1)N1Cc2ccccc2C1=O (stereo unspecified)	0.8%	-0.5%	-9.4%	4.0%	5.9%
O=C(N=Nc1c(O)[nH]c2ccc([N+](=O)[O-])cc12)c1ccccc1Cl	-3.6%	-24.9%	0.9%	?	11.9%
Clc1ccc(-c2csc(=Nc3ccccc3)n2Cc2ccc3c(c2)OCO3)cc1	3.8%	?	?	-10.3%	-5.8%
Cc1cc2ccccn2c1C(=O)c1ccc(NN)c([N+](=O)[O-])c1	2.4%	?	-2.8%	10µM*	4.5%
CC(=O)Nc1ccc(NS(=O)(=O)c2ccc3[nH]c4c(c3c2)CCCCC4)cc1	3.4%	15.8µM*[quencher]	-1.0%	?	-5.6%
Oc1ccc(/C=C\c2cc(O)cc(O)c2)cc1	1.0%	14.1µM*[quencher]	-13.5%	14.1µM*	10.0%
N#CCCn1nc(-c2ccccc2)cc1Nc1ccccc1NC(=O)C(F)(F)F	-8.8%	-22.9%	-0.3%	-4.2%	0.8%
S=C(NNc1cccc(Cl)c1)NC1CCCCC1	-0.4%	-28.0%	0.7%	25.1µM*	?
CCOC(=O)Cn1nc(-c2ccccc2)c2cnc3ccc(OCC)cc3c21	1.9%	-16.3%	0.4%	?	-13.6%
Cc1cc(SCC(=O)c2cc(C)n(C)c2C)nc2ccccc12	-4.3%	-2.7%	-5.9%	12.1%	0.8%
N#CCSc1nc(Nc2ccc3c(c2)OCO3)c2ccccc2n1	5.8%	?	-3.6%	-17.0%	2.5%
COc1ccc2cc(CNc3ccccc3)c(=O)n(CC(=O)Nc3ccc(C(C)=O)cc3)c2c1	1.6%	12.6µM*[quencher]	-1.6%	5.4%	-8.4%
CC(=O)OCCNc1cc(SC(C)C)c2nonc2c1[N+](=O)[O-]	0.4%	-29.4%	-1.9%	?	0.9%
CCN1C(C)=C(C(=O)OC)C(c2ccccc2)N2C(=O)[C@](O)(C(=O)OC)CC(C#N)=C12 (stereo partly specified)	2.1%[11.2 µM]	-10.8%[11.6 µM]	-2.3%[11.2 µM]	-11.7%[11.5 µM]	3.2%[11.6 µM]
O=C(COc1ccc(F)cc1)NCC(c1ccc(Cl)cc1)N1CCCCC1 (stereo unspecified)	-25.9%	3.8%	39.8µM*[quencher]	11.0%	-0.2%
c1cc(-c2cccs2)nc(-c2cccs2)c1	6.1%	-24.5%	0.2%	?	?
CC(C)C[C@H](NC(=O)c1[nH]cnc1C(=O)Nc1ccccc1)C(=O)OC(C)(C)C	0.8%	?	-0.6%	9.0%	22.4µM*
COc1ccc(CN=C(Nc2ccccc2)SC2CC(=O)NC2=O)cc1 (stereo unspecified)	2.6%	-63.0%	10.5%	10µM*	-4.4%[2.34 µM]
O=[N+]([O-])c1ccccc1N/N=C/c1c[nH]c2ccccc12	3.2%	3.55µM*[quencher]	-8.3%	3.16µM*	-15.1%
CCOC(=O)CSc1c(-c2cccs2)[nH]c2ccccc12	8.3%	8.91µM*[quencher]	-2.3%	?	?
COc1ccc(NC(=O)N2c3ccc(OC)cc3C(C)=CC2(C)C)cc1	-14.1%	?	4.7%	31.6µM*	?
COc1ccc(Cl)cc1C(=O)N/N=C/c1ccc(N2CCOCC2)cc1	-2.0%	-23.2%	-2.7%	11.2µM*	1.5%
